Laboratory results published in PubChem BioAssay (Tox21).
Where “and” joins values, the source holds several entries; their conditions need not be identical. Equal entries are not always repeated. Results filed as inconclusive are left out. Where a structure was tested more than once in an assay, its records may differ in their call. Calls of active or inactive are those of the source. Calls follow the shape of the dose curve; as a rule, active = well fitted curve in the direction sought with a large enough effect in the repeat runs; inconclusive = weak or mixed curves; inactive = no such curve, though single readings can be large; an effect the other way counts as inactive or inconclusive.

Columns and labels:
[1] = A CellTox Green Cytotoxicity Assay to monitor cytotoxicity in HEK293 cells - 40 hour (AID 1224871); also: nearly all actives have a fitted effect of over 45% in size; also: potency is read from the fitted curve at half-maximal effect
Procedure, shortened: (§1)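 Homogeneous no-lysis format: HEK293 cell suspension mixed with CellTox Green reagent, seeded, incubated 5 h at 37 C/5% CO2, then dosed by pintool with compound in DMSO.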

[2] = qHTS RealTime-Glo MT Cell Viability Assay in HepG2 cells - 8 hour (AID 1224873); also: nearly all actives have a fitted effect of over 55% in size
Procedure, shortened: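 HepG2 cells mixed with RealTime-Glo MT reagents (NanoLuc plus cell-permeant prosubstrate) were seeded at 600 cells/well, incubated 5 h at 37 C/5% CO2, then pinned with compounds in DMSO; nonlytic luminescence tracked viability during 40 h treatment.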

[3] = qHTS RealTime-Glo MT Cell Viability Assay in HEK293 cells - 40 hour (AID 1224874); conditions: RealTime-Glo luminescence; max response: stronger effect = lower value; also: nearly all actives have a fitted effect of over 50% in size; also: potency is read from the fitted curve at half-maximal effect
Procedure, shortened: (§2)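 Measured as luminescence from the same continuously cultured HEK293 wells at successive time points (0, 8, 16, 24, 32, 40 h) after compound addition. Reagent present from seeding; dosing at 5 h; incubation 37 C.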

[4] = A CellTox Green Cytotoxicity Assay to monitor cytotoxicity in HEK293 cells - 24 hour (AID 1224875); also: nearly all actives have a fitted effect of over 45% in size; also: potency is read from the fitted curve at half-maximal effect; as to activity change: series mostly up to about 77 µM
Procedure, shortened: as §1

[5] = qHTS RealTime-Glo MT Cell Viability Assay in HepG2 cells - 32 hour (AID 1224877); also: nearly all actives have a fitted effect of over 55% in size; also: potency is read from the fitted curve at half-maximal effect
Procedure, shortened: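 HepG2 cells were seeded at 600 cells/well together with NanoLuc luciferase and a cell-permeant prosubstrate, preincubated 5 h at 37 C/5% CO2, then pin-dosed with compounds in DMSO. Nonlytic luminescence from viable cells was read at each time point.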

[6] = A CellTox Green Cytotoxicity Assay to monitor cytotoxicity in HepG2 cells - 24 hour (AID 1224878); also: nearly all actives have a fitted effect of over 45% in size; also: potency is read from the fitted curve at half-maximal effect
Procedure, shortened: (§3)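 Fluorescent DNA-binding dye, 600 HepG2 cells/well, 5 h preincubation then compound in DMSO; same plates read at 0–40 h, 37 C.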

[7] = A CellTox Green Cytotoxicity Assay to monitor cytotoxicity in HepG2 cells - 40 hour (AID 1224879); also: nearly all actives have a fitted effect of over 40% in size; also: potency is read from the fitted curve at half-maximal effect
Procedure, shortened: as §3

[8] = qHTS RealTime-Glo MT Cell Viability Assay in HEK293 cells - 0 hour (AID 1224880); also: nearly all actives have a fitted effect of over 45% in size; also: potency is read from the fitted curve at half-maximal effect; as to activity change, negative = cytotoxicity: top concentration of the series differs between compounds
Procedure, shortened: as §2

[9] = qHTS RealTime-Glo MT Cell Viability Assay in HEK293 cells - 16 hour (AID 1224872); also: nearly all actives have a fitted effect of over 50% in size; also: potency is read from the fitted curve at half-maximal effect; as to activity change, negative = cytotoxicity: top concentration of the series differs between compounds
Procedure, shortened: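 HEK293 cells were seeded at 600 cells/well together with NanoLuc luciferase and cell-permeant prosubstrate, preincubated 5 h at 37 C/5% CO2, then given compound in DMSO by pintool. Luminescence from viable-cell prosubstrate reduction was read repeatedly over 40 h.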

[10] = A CellTox Green Cytotoxicity Assay to monitor cytotoxicity in HepG2 cells - 16 hour (AID 1224876); also: nearly all actives have a fitted effect of over 45% in size; also: potency is read from the fitted curve at half-maximal effect
Procedure, shortened: as §3
% is scaled to controls: 0 for no effect and ±100 for the full control effect.

SMILES: CC(C)C(C)(C)C(C)(C)C(C)(C)S
- Potency [1]: inactive
- Potency [2]: inactive
- max response [3]: 0.74% (inactive)
- Potency [4]: inactive
- Potency [5]: inactive
- Potency [6]: inactive
- Potency [7]: inactive
- Potency [8]: inactive

SMILES: Cc1cc(CCN2CCN(c3nsc4ccccc34)CC2)cc2c1NC(=O)CC2(C)C
- Potency [1]: 49 µM (active)
- Potency [9]: 13.8 µM (active)
- Potency [3]: 6.92 µM (active)
- Potency [4]: 49 µM (active)
- Potency [5]: 54.9 µM (active)
- Potency [8]: inactive

SMILES: CCCC1O[C@@H]2C[C@H]3[C@@H]4CCC5=CC(=O)C=C[C@]5(C)[C@H]4[C@@H](O)C[C@]3(C)[C@]2(C(=O)CO)O1 (stereo partly specified)
- Potency [1]: inactive
- Potency [2]: inactive
- Potency [3]: 24.6 µM (active) and 43.6 µM (active)
- Potency [4]: inactive
- Potency [10]: inactive
- Potency [5]: inactive
- Potency [6]: inactive
- Potency [7]: 49 µM (active)
- Potency [8]: 30.9 µM (active)

SMILES: CCCCCCCCCCCCCCCCCC[N+](C)(C)C
- Potency [1]: 21.9 µM (active)
- Potency [9]: 24.6 µM (active)
- Potency [3]: 7.79 µM (active)
- Potency [4]: 39 µM (active)
- Potency [7]: 49.1 µM (active)
- Potency [8]: inactive

SMILES: CCC(Cl)C(Cl)C(Cl)CC(Cl)C(Cl)C(C)Cl (stereo unspecified)
- Potency [1]: inactive
- Potency [2]: inactive
- max response [3]: -19.8% (inactive)
- Potency [4]: inactive
- Potency [5]: inactive
- Potency [6]: inactive
- Potency [7]: inactive
- Potency [8]: inactive

SMILES: COc1ccc(CN2CCN(C(c3ccc(F)cc3)c3ccc(F)cc3)CC2)c(OC)c1OC
- Potency [1]: 4.77 µM (active)
- Potency [9]: 9.52 µM (active)
- Potency [3]: 16.9 µM (active)
- Potency [4]: inactive
- Potency [6]: inactive
- Potency [7]: 10.7 µM (active)
- Potency [8]: inactive

SMILES: CC(C)(C)CC(C)(C)c1ccc(O)c(Cc2ccc(Cl)cc2Cl)c1
- Potency [1]: 23.9 µM (active)
- Potency [9]: 21.3 µM (active)
- Potency [3]: 23.9 µM (active)
- Potency [4]: 26.8 µM (active)
- Potency [8]: inactive

SMILES: Oc1ccc(Cl)cc1Sc1cc(Cl)ccc1O
- Potency [1]: 38.8 µM (active) and inactive
- Potency [9]: 21.8 µM (active)
- Potency [3]: 19.5 µM (active) and 23.9 µM (active)
- Potency [6]: 43.6 µM (active)
- Potency [7]: 48.9 µM (active) and 26.8 µM (active)

SMILES: C[C@@H]1C[C@H]2[C@@H]3CCC4=CC(=O)C=C[C@]4(C)[C@@]3(Cl)[C@@H](O)C[C@]2(C)[C@@]1(OC(=O)c1ccco1)C(=O)CCl
- Potency [1]: inactive
- Potency [9]: inactive
- max response [3]: -19.5% (inactive)
- Potency [4]: inactive
- Potency [10]: inactive
- Potency [6]: inactive
- Potency [7]: inactive
- Potency [8]: inactive

SMILES: O=C(OC[C@H]1O[C@@H](OC(=O)c2cc(O)c(O)c(OC(=O)c3cc(O)c(O)c(O)c3)c2)[C@H](OC(=O)c2cc(O)c(O)c(OC(=O)c3cc(O)c(O)c(O)c3)c2)[C@@H](OC(=O)c2cc(O)c(O)c(OC(=O)c3cc(O)c(O)c(O)c3)c2)[C@@H]1OC(=O)c1cc(O)c(O)c(OC(=O)c2cc(O)c(O)c(O)c2)c1)c1cc(O)c(O)c(OC(=O)c2cc(O)c(O)c(O)c2)c1
- cytotoxicity increase [1]: -40.6% [at 15.8 µM] (inactive)
- activity change, negative = cytotoxicity [9]: -9.99% [at 15.8 µM] (inactive)
- activity change [4]: -38.6% [at 15.8 µM, stronger effect = higher value] (inactive)
- cytotoxicity increase [10]: -47.1% [at 15.8 µM] (inactive)
- cytotoxicity [6]: -52.4% [at 15.8 µM] (inactive)
- cytotoxicity increase [7]: -56% [at 15.8 µM] (inactive)
- activity change, negative = cytotoxicity [8]: -3.48% [at 15.8 µM] (inactive)

SMILES: CC[C@@]1(O)C(=O)OCc2c1cc1n(c2=O)Cc2c-1nc1ccccc1c2/C=N/OC(C)(C)C
- Potency [1]: inactive
- Potency [2]: inactive
- Potency [3]: 0.0239 µM (active)
- Potency [4]: inactive
- Potency [10]: 3.38 µM (active)
- Potency [6]: 0.848 µM (active)
- Potency [7]: 1.07 µM (active)
- Potency [8]: inactive

SMILES: CCCCCCCCCCCCCCCS(=O)(=O)Oc1ccccc1
- Potency [1]: inactive
- Potency [2]: inactive
- max response [3]: -18% (inactive)
- Potency [4]: inactive
- Potency [10]: inactive
- Potency [5]: inactive
- Potency [6]: inactive
- Potency [7]: inactive
- Potency [8]: inactive

SMILES: O=C(Oc1ccccc1)c1ccccc1C(=O)Oc1ccccc1
- Potency [1]: inactive
- Potency [9]: inactive
- max response [3]: -2.84% (inactive)
- Potency [4]: inactive
- Potency [5]: inactive
- Potency [6]: inactive
- Potency [7]: inactive
- Potency [8]: inactive

SMILES: Nc1c2ccccc2nc2ccccc12
- Potency [1]: 24.2 µM (active)
- Potency [9]: 19.2 µM (active)
- Potency [3]: 4.83 µM (active) and 2.39 µM (active)
- Potency [5]: 24.2 µM (active) and 10.7 µM (active)
- Potency [6]: 10.7 µM (active)
- Potency [7]: 10.8 µM (active) and 10.7 µM (active)
- Potency [8]: inactive

SMILES: CCOc1ccc2nc3cc(N)ccc3c(N)c2c1
- Potency [1]: 21.3 µM (active)
- Potency [2]: inactive
- Potency [3]: 13.4 µM (active)
- Potency [10]: inactive
- Potency [5]: 8.49 µM (active)
- Potency [6]: 23.9 µM (active)
- Potency [7]: 6.01 µM (active)
- Potency [8]: inactive

SMILES: N=C1C=CC(=C(c2ccc(N)cc2)c2ccc(N)cc2)C=C1
- Potency [1]: inactive
- Potency [9]: 3.09 µM (active)
- Potency [3]: 1.95 µM (active)
- Potency [4]: inactive
- Potency [5]: 24.5 µM (active)
- Potency [6]: inactive
- Potency [7]: inactive
- Potency [8]: inactive

SMILES: CCCCCCCCCCCCc1ccc(O)cc1
- Potency [1]: 49 µM (active)
- Potency [9]: 38.9 µM (active)
- Potency [3]: 38.9 µM (active)
- Potency [4]: 49 µM (active)
- Potency [5]: 49 µM (active)
- Potency [6]: 13.8 µM (active)
- Potency [7]: 19.5 µM (active)
- Potency [8]: inactive

SMILES: Oc1cccc(-c2c3nc(c(-c4cccc(O)c4)c4ccc([nH]4)c(-c4cccc(O)c4)c4nc(c(-c5cccc(O)c5)c5ccc2[nH]5)CC4)C=C3)c1
- Potency [1]: inactive
- Potency [9]: 23.9 µM (active)
- Potency [4]: inactive
- Potency [10]: inactive
- Potency [5]: inactive
- Potency [6]: inactive
- Potency [7]: inactive
- Potency [8]: inactive

SMILES: NC(=O)C1(N2CCCCC2)CCN(CCCN2c3ccccc3CCc3ccc(Cl)cc32)CC1
- Potency [1]: 26.8 µM (active)
- Potency [9]: 21.3 µM (active)
- Potency [3]: 21.3 µM (active)
- Potency [10]: 26.8 µM (active)
- Potency [5]: 23.9 µM (active)
- Potency [6]: 23.9 µM (active)
- Potency [7]: 23.9 µM (active)
- Potency [8]: inactive
